# Screening results deposited in PubChem BioAssay by National Center for Advancing Translational Sciences (NCATS).
# A selection: hits, their analogues and other compounds. The true share with any hit is near 9.4%.
# ELG1 repair inh = ELG1-dependent DNA repair inhibition; HEK293T ELG1-luciferase reporter, luminescence, 16 h; DNA damage induced by 5-fluorouridine; Potency, µM (top dose mostly 46.1 µM), without a hit: at the top dose activity change, negative = inhibition, usual class: inhibitors; 2.3% of 330,000 active; AID 504467; note: % is set by controls: 0 for no effect and ±100 for the full control effect; nearly all actives have a fitted effect of over 55% in size
#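 DMSO vehicle served as the neutral condition. Each well held 2,000 cells given 5-fluorouridine plus compound; after 16 hr at 37 °C/5% CO2, ONE-Glo was added and luciferase measured 30 min later.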
# SMN2 splice up = increases expression of the SMN2 splice variant; Potency, µM (top dose mostly 46.1 µM), without a hit: at the highest dose activity change, positive = activation, actives largely listed as activators; 2.8% of 210,000 active; HEK293 SMN2-luciferase splicing reporter, luminescence, 30-36 h; note: % of control where 0% means no effect; nearly all actives have a fitted effect of over 55% in size
#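 qHTS luciferase splicing reporter: luminescence rises when SMN2 exon 7 is included in transfected HEK293 cells. Compound exposure lasted 30-36 h at 37C, with 4.5 mM final sodium butyrate as control, followed by a ONE-Glo read.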
# Rab9 prom act = activates the Rab9 promoter; Huh7 Rab9 promoter-luciferase reporter, luminescence, 24 h; Potency, µM (top dose mostly 9.22 µM), for inactives: at the top dose activation, negative = inhibition, most hits filed as activators; 2.8% of 320,000 active; AID 485297; note: % of control where 0% means no effect; nearly all actives have a fitted effect of over 60% in size
#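 Rab9 promoter-driven luciferase in stably transfected Huh7 cells; 1500 cells/well rested 2 h, exposed to compound in DMSO for 24 h at 37 °C, 5% CO2. Luminescence read 10 min after adding luciferase reagent at ambient temperature.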
# NPC1 promoter act = NPC1 promoter activation | Huh7 NPC1 promoter luciferase reporter, 24 h | Potency, µM (titrated, usually from 9.22 µM), for the others: top-dose activation, actives largely listed as activators | 2.4% of 320,000 active | AID 485313; note: % of control where 0% means no effect; nearly all actives have a fitted effect of over 60% in size
#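 Compounds in DMSO were transferred onto Huh7 NPC1-luciferase reporter cells pre-incubated 2 h; after 24 h at 37 °C, Amplite reagent was dispensed and luminescence recorded 10 min later.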
# FLuc modulator = firefly luciferase modulation, counter-screen for miR-21 project; Potency, µM (titrated, usually from 57.5 µM), for the others: at the highest dose activity change, negative = inhibition, hits mostly inhibitors; P08659; purified FLuc, Km substrates, luminescence inhibition; 6.9% of 360,000 active;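 note: plate controls were vehicle for no effect and reference inhibitor for full effect; nearly all actives have a fitted effect of over 55% in size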
# Target sequence (P08659 whole entry, looked up): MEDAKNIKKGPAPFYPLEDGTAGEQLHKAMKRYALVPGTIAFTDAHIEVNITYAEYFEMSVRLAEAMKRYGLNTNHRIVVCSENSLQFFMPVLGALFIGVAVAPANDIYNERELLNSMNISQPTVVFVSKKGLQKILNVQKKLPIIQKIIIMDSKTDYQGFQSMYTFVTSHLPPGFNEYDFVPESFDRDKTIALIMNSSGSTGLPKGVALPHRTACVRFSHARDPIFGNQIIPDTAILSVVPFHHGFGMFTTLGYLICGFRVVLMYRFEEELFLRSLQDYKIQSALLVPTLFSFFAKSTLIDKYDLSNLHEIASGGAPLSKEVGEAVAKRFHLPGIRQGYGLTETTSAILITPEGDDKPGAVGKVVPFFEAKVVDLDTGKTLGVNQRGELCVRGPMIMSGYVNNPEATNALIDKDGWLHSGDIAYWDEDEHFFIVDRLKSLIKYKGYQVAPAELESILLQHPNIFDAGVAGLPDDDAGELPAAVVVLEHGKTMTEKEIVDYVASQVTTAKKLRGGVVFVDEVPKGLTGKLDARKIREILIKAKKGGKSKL
#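 Purified P. pyralis luciferase, 10 nM final, with Km-level 10 uM D-luciferin and 10 uM ATP in 50 mM Tris acetate pH 7.5, 10 mM Mg acetate, 0.01% Tween-20, 0.05% BSA; 6-point qHTS titration about 60 µM downward; luminescence read.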
# ELG1 genotox = inducers of genotoxicity in HEK293T ELG1-luciferase cells; HEK293T ELG1-luciferase reporter, luminescence, 16 h; 1.3% of 330,000 active; Potency, µM (highest dose often 46 µM), inactives show top-dose activity change, positive = activation, actives largely listed as activators; AID 504466; note: % of control where 0% means no effect; nearly all actives have a fitted effect of over 60% in size
#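 Genotoxic stress is detected as increased luminescence from luciferase-tagged ELG1 in HEK293T cells, measured with ONE-Glo after a 16 hr treatment at 37 °C.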
# * = called active by the depositor; ? = inconclusive; nt = no result given; [ ] = dose if it differs, or a comment. Calls come from the whole dose curve; as a rule, active = well fitted curve in the direction sought with a large enough effect; inconclusive = small, poorly fitted or top-dose-only effect, or another doubt; inactive = no such curve, though single readings can be large; an effect the other way counts as inactive or inconclusive. Potency is the fitted concentration of half-maximal effect.
SMILES,ELG1 repair inh,SMN2 splice up,Rab9 prom act,NPC1 promoter act,FLuc modulator,ELG1 genotox
O=C(Nc1ccc(N2CCOCC2)cc1)c1cnccn1,?,nt,0.32µM*,?,1.9µM*,?
CCSc1nc(N)nc(-c2cccs2)c1C#N,?,?,23%,26%,?,21µM*
Cn1ccc2cc(S(=O)(=O)N3CCCN(C(=O)Nc4ccc(Br)cc4)CC3)ccc21,nt,nt,nt,nt,-11%,nt
COc1ccc(S(=O)(=O)CCC(=O)NC2CCCCC2)cc1,10%,22%,-1%,-1%,0%,3%
COc1cc2nc(N3CCCN(C)CC3)nc(NC3CCN(Cc4ccccc4)CC3)c2cc1OC,nt,nt,-40%[46.1 µM],-35%[46.1 µM],nt,nt
CC(/C=N/Nc1nc(C)cc(C)n1)=C\c1ccc(C(C)C)cc1,10%,-6%,8%,-4%,19µM*,2%
CC(=O)N1CCc2cc(S(=O)(=O)NCCC(=O)Nc3ccc4c(c3)OCCO4)ccc21,?,?,26%,26%,15µM*,?
Cc1ccc(CNC(=O)CN2C(=O)COc3ccc(S(=O)(=O)N4CCC(C)CC4)cc32)cc1,nt,18%,nt,nt,-13%,nt
CCN(CC)S(=O)(=O)c1ccc2c(c1)N(CC(=O)Nc1cccc(C#N)c1)C(=O)CO2,nt,13%,nt,nt,6%,nt
CCOC(=O)c1ccc2nc(NC(=O)c3cccs3)sc2c1,?,4µM*,0.5µM*,0.71µM*,1.2µM*,?
CCN(C(=O)CSc1nc2ccccc2c2nc(CCn3c(C)nc4ccccc43)nn12)c1cccc(C)c1,nt,nt,nt,nt,7%,nt
CCN(CC)c1cc2c(cc1F)c(=O)c(S(=O)(=O)c1ccccc1)cn2Cc1ccccc1,nt,nt,nt,nt,-9%,nt
Cc1ccc(Nc2nc(C)nc(N)c2S(=O)(=O)c2ccccc2)cc1,nt,8%,nt,nt,3%,nt
Cc1cc(C)nc(NC(=O)/C=C/c2ccccc2Cl)n1,?,?,?,28%,?,11%
COc1ccc2c(c1)O/C(=C\c1ccco1)C2=O,?,nt,4µM*,4.5µM*,0.6µM*,?
COc1ccc(S(=O)(=O)Nc2cccc(S(=O)(=O)N3CCCC3)c2)cc1OC,1%,nt,-9%,4%,3%,-2%
C=CCN1C(=O)S/C(=C\c2ccc(N3CCOCC3)cc2C)C1=O,?,nt,3.5µM*,?,6µM*,?
CN(C)c1ccc(-c2nc3ccccn3c2Nc2ccc3c(c2)OCCO3)cc1,nt,?,nt,nt,2.4µM*,nt
O=C(COc1ccccc1)Nc1ccc2c(c1)nc1n2CCOC1,?,3%,?,?,?,?
CCCCNc1c(-c2ccc(OC)c(SC(C)CC)c2)nc2ccc(C)cn12 (centres undefined),7.3µM*,nt,nt,nt,nt,-7%
Cc1c(CC(=O)NCC(C)C)c(=O)oc2cc3c(cc12)CCC(C)(C)O3,11%,nt,26%,-6%,?,1%
CN(C)c1ccc(C(CNS(=O)(=O)c2ccc(Cl)cc2)N2CCCC2)cc1 (centres undefined),nt,nt,nt,nt,-5%,nt
O=C(Nc1cccc(C(=O)N2CCN(c3ccc(Cl)cc3)CC2)c1)c1nsc2ccccc12,nt,nt,nt,nt,1.2µM*,nt
CCOC(=O)CSc1nnc(-c2ccccc2)c(-c2ccccc2)n1,-5%,nt,-1%,-4%,-3%,-2%
COc1cccc(-c2nc3c(C#N)c[nH]n3c2NC2CCCCC2)c1,nt,nt,nt,nt,5%,nt
SMILES,ELG1 repair inh,SMN2 splice up,Rab9 prom act,NPC1 promoter act,FLuc modulator,ELG1 genotox
O=C(Nc1ccc(S(=O)(=O)N2CCOCC2)cc1)c1ccc(S(=O)(=O)N2CCOCC2)cc1,0%,nt,-8%,-7%,-4%,1%
COc1ccc(NC(=O)CSc2nc(O)c(C/C=C/c3ccccc3)c(=O)[nH]2)cc1,nt,-3%,nt,nt,5.4µM*,nt
Cc1sc2nc(C3CC3)nc(N3CCN(C(=O)c4ccc(F)cc4)CC3)c2c1C,?,nt,5%,3%,6%,-28%
O=C(CC(=O)Nc1ccccc1F)Nc1ccccc1F,1%,nt,-4%,0%,-9%,2%
NC(=O)C1CCN(CC(=O)Nc2ccccc2C(=O)NC2CC2)CC1,15%,nt,2%,1%,0%,2%
O=C(Nc1noc2ccccc12)c1ccc(F)cc1,nt,?,nt,nt,2.1µM*,nt
Cc1ccc(N2C(=O)c3ccccc3NC2c2ccccc2O)cc1 (centres undefined),?,nt,0.89µM*,2.5µM*,?,?
CCOCCc1nn2c(=O)cc(COC(=O)c3ccccc3Br)nc2s1,nt,nt,nt,nt,-6%,nt
Cc1c(C(=O)Nc2ccc(F)c(C(F)(F)F)c2)sc2nc(-c3ccccc3)cn12,nt,nt,nt,nt,-1%,nt
COC(=O)[C@@]12OC[C@]34[C@H]([C@@H](O)[C@@H]1O)[C@@]1(C)C(=O)C(O[C@@H]5OC(CO)[C@@H](O)[C@@H](O)[C@@H]5O)=C[C@@H](C)[C@@H]1C[C@H]3OC(=O)[C@H](OC(=O)/C=C(\C)C(C)(C)OC(C)=O)[C@@H]24 (some centres undefined),6.5µM*,nt,-14%,-7%,1%,-34%
CCc1ccc(S(=O)(=O)c2nnn3c2nc(NCc2cccs2)c2sccc23)cc1,nt,nt,nt,nt,-7%,nt
O=C(NC1CCCCC1)C(c1ccncc1)N(Cc1ccc2c(c1)OCO2)C(=O)c1cnsn1 (centres undefined),-9%,-5%,-3%,-1%,1%,0%
O=C(Nc1ccc2nc(-c3ccco3)[nH]c2c1)c1cccs1,?,11µM*,3.2µM*,?,2.7µM*,5%
Cc1cc(Nc2ccccc2)nc(-c2ccccc2O)n1,8%,-9%,16%,16%,0%[2.3 µM],1%
COc1ccccc1NC(=O)Cn1c(=O)n(-c2cccc(Cl)c2)c(=O)c2c1c1cc(C)ccc1n2C,nt,-2%,nt,nt,-3%,nt
N#C/C(=C\c1c[nH]c2ccccc12)C(=O)NCC1CCCO1 (centres undefined),?,nt,29%,18%,17µM*,?
CC1CCc2c(sc(NC(=O)c3cc(-c4ccc(F)cc4)on3)c2C(N)=O)C1 (centres undefined),nt,1%,nt,nt,-1%,nt
COC(=O)c1cc(-c2ccc(OC)cc2)on1,-13%,nt,-7%,-1%,8.5µM*,1%
Cc1cccc(NC(=O)NCc2ccc3[nH]c(C)cc3c2)c1,?,17%,?,?,19µM*,?
Fc1ccccc1OCCSc1ncnc2nc[nH]c12,?,?,?,26%,?,?
